# Assay outcomes deposited in PubChem BioAssay by NMMLSC.
# The list is not random: actives were taken first. Their share in the collection is about 3.5%.
# BoNT F protease – blocks Botulinum neurotoxin F light chain protease; Multiplex microsphere protease cleavage assay, flow cytometry; inhibition, % at 10 µM; 0.22% of 360,000 active; AID 588497; in the data active = inhibition above about 35%, passing the limit was not always enough; inconclusive = no clear call, values can overlap the other calls; note: plate controls were buffer without enzyme for full effect and enzyme alone for no effect
# Autofluor counter – counter-screen for toxin protease inhibitors: compound fluorescence; compound autofluorescence counterscreen, microsphere flow cytometry; active compounds read high; AID 624483; fluorescence intensity (concentration not given with the values); 3.1% of 360,000 active; in the data active = fluorescence intensity above about 16000; inconclusive = no clear call, values can overlap the other calls
# Anthrax LF prot – inhibitors of Bacillus anthracis lethal factor protease; inhibition, % at 10 µM; P15917; 0.12% of 360,000 active; multiplex microsphere protease cleavage assay, LF; in the data active = inhibition above about 30%; inconclusive = no clear call, values can overlap the other calls; note: plate controls were buffer without enzyme for full effect and enzyme alone for no effect
# Target sequence (P15917 whole entry, looked up): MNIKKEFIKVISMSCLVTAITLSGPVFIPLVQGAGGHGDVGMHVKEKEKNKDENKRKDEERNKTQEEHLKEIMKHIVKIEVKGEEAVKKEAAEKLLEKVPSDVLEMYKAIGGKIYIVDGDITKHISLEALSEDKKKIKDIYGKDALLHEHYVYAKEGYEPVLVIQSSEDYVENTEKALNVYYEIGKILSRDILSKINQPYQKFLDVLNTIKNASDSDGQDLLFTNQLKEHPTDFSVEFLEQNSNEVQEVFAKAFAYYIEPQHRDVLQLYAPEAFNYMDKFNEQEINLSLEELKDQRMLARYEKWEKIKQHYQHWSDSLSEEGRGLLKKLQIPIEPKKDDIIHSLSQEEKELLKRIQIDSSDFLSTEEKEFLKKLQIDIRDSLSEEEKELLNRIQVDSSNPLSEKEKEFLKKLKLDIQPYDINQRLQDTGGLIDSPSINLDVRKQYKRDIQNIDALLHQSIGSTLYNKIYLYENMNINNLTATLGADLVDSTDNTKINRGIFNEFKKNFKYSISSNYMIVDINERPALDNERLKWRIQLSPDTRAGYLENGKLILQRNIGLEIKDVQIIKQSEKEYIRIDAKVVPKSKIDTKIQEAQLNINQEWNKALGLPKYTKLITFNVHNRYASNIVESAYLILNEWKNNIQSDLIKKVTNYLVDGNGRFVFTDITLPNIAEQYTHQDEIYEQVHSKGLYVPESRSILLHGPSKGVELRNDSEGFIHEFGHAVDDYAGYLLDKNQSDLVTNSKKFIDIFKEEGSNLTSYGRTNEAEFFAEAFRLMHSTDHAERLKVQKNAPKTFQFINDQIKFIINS
# BoNT A protease – blocks Botulinum neurotoxin A light chain protease; multiplex microsphere protease substrate cleavage, flow cytometry; inhibition, % at 10 µM; 0.17% of 360,000 active; in the data active = inhibition above about 30%; inconclusive = no clear call, values can overlap the other calls; note: plate controls were buffer without enzyme for full effect and enzyme alone for no effect
# BoNTA LC inh 1 – BoNT/A light chain protease inhibition. shares compounds with BoNT F protease. multiplex microsphere protease assay, flow cytometry. inhibition, % at 10 µM. 3% of 720 active. AID 602139; in the data active = inhibition above about 32%
# BoNT-F LC CP1 – blocks botulinum neurotoxin F light chain protease; shares compounds with BoNT F protease; multiplex microsphere protease cleavage assay, flow cytometry; inhibition, % at 10 µM; 720 tested, under 10 active
# Anthrax LF CP1 – blocks anthrax lethal factor protease; AID 602142; inhibition, % at 10 µM; multiplex microsphere protease cleavage assay, LF; shares compounds with BoNT F protease; 720 tested, under 10 active
# Starred values were filed as active, the others as inactive; i = inactive; ? = inconclusive; nt = no result shown; + = active, no number. Unless noted, the rule behind the calls is not given here.
SMILES,BoNT F protease,Autofluor counter,Anthrax LF prot,BoNT A protease,BoNTA LC inh 1,BoNT-F LC CP1,Anthrax LF CP1
CC(C)CN(C(=O)CN(C)CC(=O)Nc1ccc(Cl)c(C(F)(F)F)c1)c1c(N)n(CC(C)C)c(=O)[nH]c1=O,-3,3799,1,0,nt,nt,nt
COc1ccc(Cn2nnnc2C(c2cc3cc(C)ccc3[nH]c2=O)N2CCOCC2)cc1 (stereo not drawn),1,22468*,0,0,0,-6,1
Cc1ccc(CNC(=O)CSc2nc3ccccc3c(=O)n2CC2CCCO2)cc1 (stereo not drawn),-10,6188,-1,-1,nt,nt,nt
O=C(CN1CCOCC1)Nc1ccc(Cl)cn1,22,?,32*,1,1,-1,2
CCC(C)(C)n1nnnc1C(C(C)C)N(Cc1ccco1)Cc1cc2cc3c(cc2[nH]c1=O)OCO3 (stereo not drawn),38*,10857,-17,33*,0,1,-7
CCOC(=O)CSc1nc2sc3c(c2c(=O)n1-c1ccc(OC)cc1)CCN(C)C3,?,4383,3,42*,2,-4,-3
CC1CCc2c(sc(NC(=O)CSc3nc(N)cc(=O)[nH]3)c2C(N)=O)C1 (stereo not drawn),?,6833,?,?,nt,nt,nt
CN1/C(=C/C(=S)NC(=O)C2(C)CC2(Cl)Cl)C(C)(C)c2ccccc21 (stereo not drawn),-5,5126,9,14,nt,nt,nt
CCOc1cc(CNCc2ccncc2)cc(Br)c1OCc1ccc(F)cc1,-12,20403*,-5,-1,nt,nt,nt
CCOc1cc(/C=C2\C(=N)N3N=C(CC)SC3=NC2=O)ccc1OCCOc1ccc(NC(C)=O)cc1,?,3890,0,-2,nt,nt,nt
COc1ccc(S(=O)(=O)N2CCC3CC2c2cc(-c4ccc5c(c4)OCO5)ccc23)cc1 (stereo not drawn),0,6099,-4,0,nt,nt,nt
CCN(Cc1ccccc1)C(c1cc2ccc(C)cc2[nH]c1=O)c1nnnn1CCOC (stereo not drawn),i,?,?,?,3,-10,3
O=[N+]([O-])c1cccc(S(=O)(=O)N2CCCCC2)c1,24,3821,-5,0,nt,nt,nt
COc1ccc2cc(C(c3nnnn3CCc3ccccc3)N3CCC(O)CC3)c(=O)[nH]c2c1 (stereo not drawn),+,38811*,15,30*,2,-5,-8
CCCCNC(=O)Cn1cnc([N+](=O)[O-])n1,40*,2612,0,5,-1,0,6
Cc1nnc(NC(=O)c2cc(-c3ccncc3)nc3c(C)cccc23)s1,-10,5995,0,-2,nt,nt,nt
O=C(c1cc(-c2ccc(Cl)c(Cl)c2)on1)N1CCCCC1,0,11151,-7,0,nt,nt,nt
COCCN1C(=O)N(c2cccc(C)c2)C(=O)C1CC(=O)Nc1ccc(OC)cc1 (stereo not drawn),37*,3457,3,1,0,1,-1
Cc1cccc(C(C)C)c1NC(=O)C1CN(S(=O)(=O)c2ccccc2)CCN1S(=O)(=O)c1ccccc1 (stereo not drawn),14,6056,37*,38*,2,-4,0
Cn1cc(-c2csc(C(C)(O)c3cccnc3)n2)cn1 (stereo not drawn),-7,3353,-6,-1,nt,nt,nt
O=C1CN(C(=O)COC(=O)c2cc(Cl)ccc2[N+](=O)[O-])c2ccccc2N1,-2,2802,8,0,nt,nt,nt
O=S(=O)(/N=C/c1c(O)ccc2ccccc12)c1ccccc1,42*,3955,2,-1,nt,nt,nt
COc1ccc(S(=O)(=O)N2CCN(C)CC2)cc1,74*,3909,-5,3,-1,0,-3
Oc1ccc(Br)cc1C=Nc1ccc2c3c(cccc13)CC2,-5,3654,13,33*,8,-2,4
Cc1ccccc1-c1cc(C(=O)NCc2cccc(Br)c2)n(CC2CC(c3cccnc3)=NO2)n1 (stereo not drawn),-3,4277,-3,0,nt,nt,nt
SMILES,BoNT F protease,Autofluor counter,Anthrax LF prot,BoNT A protease,BoNTA LC inh 1,BoNT-F LC CP1,Anthrax LF CP1
Cc1c(C(=O)Nc2ccccc2[N+](=O)[O-])csc1-c1ccccc1,39*,2581,-1,5,-1,-6,-2
c1ccc(-c2noc(CN3CCN(c4ccccc4)CC3)n2)cc1,0,5649,1,0,nt,nt,nt
CCC(C)(C)n1nnnc1C(c1cc2cc(C)cc(C)c2[nH]c1=O)N1CCN(C(=O)c2ccco2)CC1 (stereo not drawn),5,5067,-3,1,0,-1,2
CCNC(=O)CC1C(=O)N(c2ccc(C)cc2)C(=O)N1CCOC (stereo not drawn),36*,3534,8,4,-1,-3,-2
CC(NC(=O)CSC(=S)N1CCCC1)c1ccc(S(N)(=O)=O)cc1 (stereo not drawn),3,5201,0,0,nt,nt,nt
CCN(CC)CC(=O)Nc1cc(N(C)C)nc2ccccc12,?,?,-8,2,nt,nt,nt
Cn1cc(CCCC(=O)NCc2ccc(F)cc2)c2ccccc21,-7,3912,-3,-2,nt,nt,nt
N#C/C(=C\c1ccc(N2CCOCC2)o1)C(=O)Nc1ccc(O)cc1,2,4565,-1,-1,nt,nt,nt
CC(C)[C@H](NS(=O)(=O)c1ccccc1)C(=O)OCC(=O)NC(=O)NC1CCCCC1,-1,3530,2,0,nt,nt,nt
C=CCn1c(SCC(=O)Nc2nncs2)nnc1-c1ccco1,7,5038,-2,1,nt,nt,nt
CC(=O)Nc1ccc(NC(=O)CSc2nnc(N)n2-c2ccccc2)cc1,39*,3673,-5,4,-2,-5,-4
Cc1ccc(-n2c(=O)c3sccc3n(CC(=O)N3CCCC3)c2=O)cc1,1,9658,1,-1,nt,nt,nt
O=C(COC(=O)c1cc(Br)ccc1O)c1ccc(F)cc1,-6,4035,-3,0,nt,nt,nt
CC1CCCC(N2CCN(C(=O)c3ccccc3F)CC2)C1 (stereo not drawn),?,3001,38*,1,-1,-5,2
COc1ccc(-n2cccc2C=O)cc1,-5,2784,-1,-1,nt,nt,nt
CN(CC(=O)Nc1ccc(F)cc1)C(=O)c1ccc(OCc2ccccc2)cc1,-2,4240,-2,3,nt,nt,nt
COc1ccccc1CN1CCSCC1,71*,10448,14,12,-2,-13,-4
CCCCN(C)C(=O)c1cc2cc3ccc(OC)cc3nc2s1,-4,3426,-7,1,0,-2,0
COc1ccc(Nc2cc(C)nc(N)n2)cc1,?,4666,2,2,nt,nt,nt
Cc1noc(C)c1CC(=O)Nc1ccc2c(c1)OCO2,3,4815,3,2,nt,nt,nt
